Screening data from PubChem BioAssay.
An excerpt weighted towards active compounds, which were near 11% of everything screened.
HPGD block – inhibitors of human 15-hydroxyprostaglandin dehydrogenase (HPGD); AID 894; Potency, µM, for the others: top-dose activity change, negative = inhibition, actives largely listed as inhibitors; purified HPGD, NADH fluorescence kinetic, PGE2 substrate; 150,000 tested, 4.3% active; active means well fitted inhibition curve with a large enough effect, not every such curve was filed as active; inconclusive means small, poorly fitted or top-dose-only effect, or another doubt; inactive means no such curve, though single readings can be large or run the other way; further: potency means the concentration at half of the fitted maximal effect; on the % scale 0 is the no-effect control and ±100 the full control effect
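20 nM HPGD preincubated 15 min at room temperature with compound in 50 mM Tris-HCl pH 8, 0.01% Tween 20. Started with 1 mM NAD+ and 30 uM prostaglandin E2; NADH fluorescence (360/450 nm) read 5 times over 30-s intervals, last minus first.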
HTT cytoprotect – cytoprotection in Huntington HTT-Q103 PC12 cell model; PC12 HTT-Q103 induced, cytoprotection, ATP luminescence, 40 h; 230,000 tested, 0.14% active; Potency, µM (series often up to 56.4 µM), without a hit: cytoprotection (ATP increase), most hits filed as activators; further: potency means the concentration at half of the fitted maximal effect; % of control where 0% means no effect; nearly all actives have a fitted effect of over 45% in size
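Compounds added alongside 100 nM tebufenozide, which induces toxic Q103 huntingtin exon 1-GFP in stable PC12 cells; surviving cells quantified by luminescent ATP measurement. Medium: phenol red-free DMEM, 5% equine and 5% calf serum.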
ALDH1A1 inh – blocks purified human ALDH1A1 activity. Potency, µM (doses to about 75.3 µM), inactives show at the top dose activity, negative = inhibition, usual class: inhibitors. AID 1030. Purified ALDH1A1, NADH fluorescence, propionaldehyde substrate. 220,000 tested, 7.3% active; active means well fitted inhibition curve with a large enough effect, not every such curve was filed as active; inconclusive means small, poorly fitted or top-dose-only effect, or another doubt; inactive means no such curve, though single readings can be large or run the other way;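 further: potency means the concentration at half of the fitted maximal effect; plate controls were no enzyme wells and a reference inhibitor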
CBFb-RUNX1 inh – CBF-beta/RUNX1 interaction disruption | 230,000 tested, under 10 active | AlphaScreen CBFb-His/RUNX1-biotin binding, biochemical | Q01196+Q13951 | Potency, µM (doses to about 59.8 µM), without a hit: at the top dose activity, negative = inhibition, actives largely listed as inhibitors; further: % of control where 0% means no effect
Target sequence (Q01196 whole entry, looked up): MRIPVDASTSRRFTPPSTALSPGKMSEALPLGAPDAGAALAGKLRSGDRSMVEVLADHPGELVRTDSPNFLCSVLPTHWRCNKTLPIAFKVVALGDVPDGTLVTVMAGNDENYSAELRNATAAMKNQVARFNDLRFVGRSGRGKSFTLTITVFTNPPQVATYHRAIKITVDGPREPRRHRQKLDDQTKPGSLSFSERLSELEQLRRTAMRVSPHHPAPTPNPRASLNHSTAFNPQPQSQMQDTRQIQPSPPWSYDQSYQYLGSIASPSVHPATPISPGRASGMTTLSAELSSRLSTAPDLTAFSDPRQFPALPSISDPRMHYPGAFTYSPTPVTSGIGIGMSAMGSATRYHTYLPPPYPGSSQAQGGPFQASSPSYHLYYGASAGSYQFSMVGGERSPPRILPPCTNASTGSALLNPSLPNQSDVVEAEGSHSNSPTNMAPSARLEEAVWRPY
Target sequence (Q13951 whole entry, looked up): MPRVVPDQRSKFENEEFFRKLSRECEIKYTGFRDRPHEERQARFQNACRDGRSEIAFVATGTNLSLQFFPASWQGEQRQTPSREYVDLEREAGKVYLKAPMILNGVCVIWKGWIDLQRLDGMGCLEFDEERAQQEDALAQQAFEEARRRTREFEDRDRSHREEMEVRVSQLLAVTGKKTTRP
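AlphaScreen proximity signal reports loss of binding between His-tagged CBF-beta and biotin-labelled RUNX1, each at 30 nM. Proteins are pre-associated for 20 minutes, compounds added for 15 minutes, then beads for 90 minutes, all at ambient temperature.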
HttQ103 aggreg – inhibitors of mutant huntingtin aggregate formation in PC12 cells. PC12 HttQ103-GFP aggregates, Acumen cytometry, 40 h. Potency, µM (series often up to 46.1 µM), inactives show at the highest dose activity change, negative = inhibition, hits mostly inhibitors. 220,000 tested, 1.1% active. AID 1688; further: potency means the concentration at half of the fitted maximal effect; on the % scale 0 is the no-effect control and ±100 the full control effect; nearly all actives have a fitted effect of over 60% in size
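PC12/HTTQ103-GFP, ecdysone-inducible; teb 100 nM; cpd qHTS titration; GFP aggregates read on laser cytometer, Ex 488/Em 500-530 nm.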
PNC inhibitor – perinucleolar compartment assembly inhibition. 140,000 tested, 3.1% active. AID 2417. activity change (PNC), negative = inhibition, % at 10 µM. PC3M PTB-GFP, PNC prevalence imaging, 16 h; active compounds read low;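 active means readout at or below -70, meaning at least 70% loss of cells showing the perinucleolar compartment, a nuclear body marking cancer cells; inconclusive means readout between -30 and a set limit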;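 further: plate controls were DMSO wells for no effect and camptothecin positive control wells for full effect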
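PC3M cells stably expressing PTB-GFP, 750–1000 cells/well, treated 16 h at 37 °C with compound (23 nl of library stock), in duplicate. After paraformaldehyde fixation and Hoechst stain, imaged at 20x; PNC prevalence scored by image analysis.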
Numbers without * were called inactive; ? = inconclusive; · = not tested or not shown; [ ] = remark or other dose. Unless noted, the call rests on the fitted dose curve; in most records, active means well fitted curve in the direction sought with a large enough effect; inconclusive means small, poorly fitted or top-dose-only effect, or another doubt; inactive means no such curve, though single readings can be large; an effect the other way counts as inactive or inconclusive.

SMILES	HPGD block	HTT cytoprotect	ALDH1A1 inh	CBFb-RUNX1 inh	HttQ103 aggreg	PNC inhibitor
O=C(c1ccccc1F)N1CCN(c2ccc([N+](=O)[O-])c(NCC3CCCO3)c2)CC1 (centres undefined)	·	-38%	11µM*	-20%	-27%	·
COc1ccc(OC)c(-n2nnnc2SCC(=O)O)c1	-15%	18%	-2%	0%	8%[9.22 µM]	31
C1CCN(CCCNC2C3CC4CC(C3)CC2C4)C1 (centres undefined)	1%	-8%[10 µM]	-5%	-1%	-4%	-27
CO[C@@H]1COC(=O)[C@H](COCc2ccccc2)NC(=O)C/C=C\[C@@H](C)[C@H](OC)COC(=O)[C@H](COCc2ccccc2)NC(=O)C/C=C\[C@H]1C	·	20%[10 µM]	2%[13.5 µM]	4%[13.1 µM]	·	·
CC(CC(=O)O)(CC(=O)O)c1ccccc1	-7%	-19%[10 µM]	0%[13.5 µM]	·	·	·
O=[N+]([O-])c1cc(-c2n[nH]c(-c3ccccc3)n2)cc([N+](=O)[O-])c1	-2%	-16%	2%	3%	-32%	?
CCC(=O)Nc1cccc(C(=O)c2ccccc2)c1	0%	-7%	0%	6%	-1%	9
Fc1cccc(C[n+]2csc3ccccc32)c1	4µM*	3%	0.35µM*	?	-2%	32
Cc1cc(/C=N/n2c(COc3ccccc3C)nc3ccccc3c2=O)c(O)c([N+](=O)[O-])c1	1µM*	-8%[10 µM]	2%	-8%	12%	?
CCc1cc(OCCCSc2nc(C)cc(=O)[nH]2)ccc1Cl	-16%	6%	?	0%	35µM*	29
O=C(O)[C@H]1O[C@H]1C(=O)O	-3%	-8%[10 µM]	8%[13.5 µM]	·	·	·
CC(C)CO/N=C1/C[C@@H](O)[C@@H](O)[C@@H]2[C@H]3C(=O)N(c4ccc(F)cc4F)C(=O)[C@@H]3CC[C@H]12	·	?	5%[13.5 µM]	-8%[13.1 µM]	·	·
CCCCC(=O)Nc1nc2ccc(C(=O)OC)cc2s1	·	-55%	-2%	1%	-20%	·
O=C(O)c1cc(-c2ccc(-c3ccc(-c4cc(C(=O)O)c5cc(Cl)ccc5n4)cc3)cc2)nc2ccc(Cl)cc12	?	7%[10 µM]	?	·	·	·
CC1(C)O[C@@H]2O[C@H]([C@H](O)CO/N=C3/[C@H]4O[C@@H]4[C@@H](O)[C@H]4[C@H]3CCn3c(=O)n(-c5ccccc5)c(=O)n34)[C@@H](O)[C@@H]2O1	·	-15%[10 µM]	6%[13.5 µM]	13%[13.1 µM]	·	·
Cc1ccccc1OC1C=CC(c2ccccc2)OC1CO (centres undefined)	·	4%[10 µM]	0%[13.5 µM]	-9%[13.1 µM]	·	·
O=C(Nc1ccccc1F)c1cnccn1	·	-24%	7%	-4%	-1%	·
COc1ccc(NC(=S)NCc2cccs2)cc1OC	·	·	7%	18%	7%	·
FC(F)(F)c1ccccc1-c1nc(NCc2cccnc2)c2ccccc2n1	·	-31%	4%	·	·	·
CC(C)C12CC[C@@]3(CC[C@H]4[C@@](C)(CCC[C@]4(C)C(=O)O)[C@@H]3C1)[C@@H](CN)C2	-4%	-12%[10 µM]	?	·	·	·
COc1ccc(N/C=C(\C#N)c2nc3ccccc3n2C)c(OC)c1	-8%	-50%	7%	-15%	-7%	9
Cc1ccc(-n2c(O)c(C=Nc3ccccc3-c3n[nH]c(=S)[nH]c3=O)c3ccccc3c2=O)c(C)c1	·	-162%	18µM*	7%	?	·
O=C(O)c1cc(-c2ccccc2)on1	-28%	-1%	?	-3%	6%	26
O=C(CCCN1C(=O)c2cccc3cccc(c23)C1=O)N1CCN(c2ccccn2)CC1	-4%	-5%[0.074 µM]	-12%	5%	-3%	27
C/C(CC(=O)NC12CC3CC(CC(C3)C1)C2)=N\NC(=O)Cc1cccs1	-14%	-1%[10 µM]	8.9µM*	1%	2%	-26
SMILES	HPGD block	HTT cytoprotect	ALDH1A1 inh	CBFb-RUNX1 inh	HttQ103 aggreg	PNC inhibitor
CN(C)c1ccc(/C=[N+](\[O-])C(C)(C)/C=N/O)cc1	-19%	-10%[10 µM]	22µM*	-3%	-14%	12
COC(=O)c1ccc(C(NC(=O)OCc2ccccc2)/C(C)=C/[C@@H](C)C(=O)NCCc2c[nH]c3ccc(OC)cc23)cc1 (some centres undefined)	-13%	-16%	-13%	-7%	·	·
O=C(CCSc1nc(-c2ccco2)cc(C(F)(F)F)n1)NCC1CCCO1 (centres undefined)	?	1%	-15%	1%	-8%	36
CCC(=O)N1CCCc2cc(S(=O)(=O)N3CCCc4ccccc43)ccc21	-13%	4%	18µM*	8%	-23%	2
CCCC(O)(CCN1CCCCC1)c1ccc(OCC)cc1 (centres undefined)	-2%	-15%	0.89µM*	6%	14%	10
CN(C)S(=O)(=O)c1cccc(-c2cn3cc(Cl)ccc3n2)c1	?	-1%[10 µM]	?	-4%	-9%[9.22 µM]	-83*
Oc1cc(CN2COc3ccccc32)c(O)cc1CNC1CCCCC1	1.6µM*	7%[10 µM]	-2%[13.5 µM]	·	·	·
COCCNC(=O)CSc1nc(-c2ccccc2)c(-c2ccccc2)o1	?	-10%	?	0%	1%	18
Cc1cc(N2CCCC(C(=O)Nc3cccc4ccccc34)C2)n2ncnc2n1 (centres undefined)	·	1%	6%	-8%	1%	·
COc1ccc(/C=N/NC(C)(C)C)c(OC)c1	·	-15%[10 µM]	20µM*	9%	-2%	·
Cc1cc(NC(=O)c2ccc(N3CCCC3)c([N+](=O)[O-])c2)no1	·	-17%[10 µM]	9%	-2%	-12%	·
CCc1ccc(NC(=O)CC2C(=O)N(c3ccc(C)cc3)C(=O)N2CCc2ccncc2)cc1 (centres undefined)	·	3%	3.5µM*	6%	-2%	·
Cc1ccc(Cl)cc1N1CCN(C(=O)CSc2nnc3n2C(C)(C)Cc2ccccc2-3)CC1	-8%	?	?	-7%	7.9µM*	-21
CCOC(=O)C1CCN(C(=O)COc2ccc(Cl)cc2C)CC1	-9%	-1%	?	5%	-9%	-87*
OCCNc1ncnc2nc[nH]c12	-12%	0%[10 µM]	1%[13.5 µM]	·	·	·
COC(=O)C1=C(C)N(Cc2ccccc2)C2=C(C(=O)c3ccccc3)C(c3ccccc3)[C@@](O)(C(=O)OC)C(=O)N2C1c1ccccc1 (some centres undefined)	·	3%[10 µM]	-1%[13.5 µM]	6%[13.1 µM]	·	·
